D3 ag – activates the human D3 dopamine receptor; D3R DiscoveRx beta-arrestin cells, luminescence, 90 min; hit rate 0.58% among 410,000; max activation, %; in the data active = max activation above about 30%
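Agonist mode: compounds and dopamine controls were applied to plated cells for 90 min at 37 degrees C after an overnight attachment at 1500 cells/well. Luminescent read-out followed 30 - 60 minutes at room temperature with DiscoveRx detection reagent.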
GLP1R ag – agonists of human GLP-1 receptor; HEK293 GLP-1R CRE-luciferase, luminescence, 4-6 h; cells express a hypersensitive GLP-1R form; P43220; Potency, µM (series often up to 45.6 µM), hits mostly activators; AID 624172; hit rate 0.007% among 380,000
Target sequence (P43220 whole entry, looked up): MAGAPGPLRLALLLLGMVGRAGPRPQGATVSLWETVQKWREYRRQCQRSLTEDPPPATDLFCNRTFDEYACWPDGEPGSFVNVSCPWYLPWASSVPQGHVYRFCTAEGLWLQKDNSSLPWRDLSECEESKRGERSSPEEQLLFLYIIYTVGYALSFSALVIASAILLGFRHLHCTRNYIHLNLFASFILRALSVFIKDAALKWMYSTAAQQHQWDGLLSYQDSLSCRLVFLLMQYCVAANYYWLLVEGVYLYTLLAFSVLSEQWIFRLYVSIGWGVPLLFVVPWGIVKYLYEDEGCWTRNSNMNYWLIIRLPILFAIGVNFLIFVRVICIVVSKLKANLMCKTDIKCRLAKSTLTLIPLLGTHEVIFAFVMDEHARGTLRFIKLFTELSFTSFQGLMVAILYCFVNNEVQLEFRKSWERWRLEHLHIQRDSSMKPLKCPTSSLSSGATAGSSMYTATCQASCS
GLP-1R inv ag – inverse agonists of human GLP-1 receptor; P43220; HEK293 GLP-1R CRE-luciferase, luminescence, 24 h; GLP-1R form is constitutively active; Potency, µM (series often up to 38.3 µM), hits mostly inhibitors; hit rate 1.6% among 410,000; AID 624417; note: nearly all actives have a fitted effect of over 55% in size
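Luminescence readout: a drop in cAMP-driven luciferase signal flags inverse agonism at a constitutively active GLP-1R stably expressed in HEK293. Compound exposure lasted 24 hr at 37 deg C, 5% CO2.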
D3 antag – antagonists of human D3 dopamine receptor. P35462. D3R cells, DiscoveRx beta-arrestin luminescence, antagonist mode; hits give low values. max response, negative = inhibition, %. hit rate 2.5% among 360,000; in the data active = max response below about -50%; inconclusive = no clear call, values can overlap the other calls
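Cells expressing the human receptor were seeded at 1500 cells/well, incubated overnight at 37 degrees C in 5% CO2, then exposed to library compounds with dopamine controls for 90 minutes at 37 degrees C before luminescent detection.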
Numbers stand for hits; n = inactive; u = inconclusive; x = not tested or not shown. The list is not random: actives were taken first. Their share in the collection is about 4.3%. Unless noted, calls come from the whole dose curve; as a rule, active = well fitted curve in the direction sought with a large enough effect; inconclusive = small, poorly fitted or top-dose-only effect, or another doubt; inactive = no such curve, though single readings can be large; an effect the other way counts as inactive or inconclusive.

SMILES | D3 ag | GLP1R ag | GLP-1R inv ag | D3 antag
CCN(c1ccccc1)S(=O)(=O)c1cc(C(=O)Nc2ccc(Br)cc2)ccc1F | n | n | 2.5µM | u
Cc1cc(-c2nnc(SCC(=O)Nc3ccccc3C(F)(F)F)o2)c(C)n1-c1ccccc1 | n | n | 0.89µM | n
CCOC(=O)c1oc2ccccc2c1CN1CCN(c2ccccc2)CC1 | n | n | u | -77.3
COC(=O)[C@@]12C[C@@H](CC(=O)NCC34CC5CC(CC(C5)C3)C4)C(=O)N(Cc3ccco3)C1=CCC(C)(C)C2 | n | x | 10µM | n
Cc1ccccc1C(=O)Nc1ccnn1C1CCN(Cc2c(C)n(C)c3ccccc23)CC1 | n | n | 11µM | u
CCOC(=O)C(=O)Nc1ccccc1C(=O)OCC | n | n | n | n
Cc1ccc(S(=O)(=O)N(C)c2ccc(OCc3cccc(C)c3)cc2)cc1 | n | n | 2.8µM | n
CN(C)CC/C=C1/c2cc(F)ccc2Sc2ccc(Cl)cc21 | n | n | 10µM | -84.3
O=C(CC(c1ccccc1)c1cc(Br)ccc1O)N1CCCCC1 (configuration not stated) | n | n | 10µM | n
C[C@H](CO)N1C[C@H](C)[C@@H](CN(C)C(=O)NC2CCCCC2)Oc2ccc(NC(=O)Cn3cnnn3)cc2C1=O | n | n | n | n
N#CC1(c2ccc(NC(=O)c3ccccc3F)cc2)CCCC1 | n | n | 4.47µM | n
O=C1OC(N2C(=O)CC[C@H]2C(=O)Nc2ccc(Br)cc2F)c2ccccc21 (some centres not stated) | n | n | n | n
COCCN1C(=O)c2ccccc2C(C(=O)NCCN(C)C)C1c1ccc(F)cc1 (configuration not stated) | n | n | u | -63
O=C(c1ccc(C(F)(F)F)cc1)C1CCCN(Cc2cccn2-c2ncccn2)C1 (configuration not stated) | n | n | u | n
Cc1ccc(-c2noc(CN(C(=O)COc3cc(C)cc(C)c3C)C(C)C)n2)cc1 | n | n | u | x
CC1(C(=O)NC2CCN(Cc3ccccc3)CC2)CCN1Cc1ccc(OC(F)(F)F)cc1 (configuration not stated) | n | n | u | -65
CC1(c2cccc(Br)c2)NC(=O)N(CC(=O)Nc2ccc3c(c2)OCO3)C1=O (configuration not stated) | n | n | u | n
Cc1ccc(CSc2nc(=O)c3c(n2C)NC(=O)CC3c2ccc(OC(C)C)cc2)cc1 (configuration not stated) | n | x | n | x
Clc1ccccc1CN1CCN(CCCc2ccccc2)CC1 | n | n | u | -79
CN(C)CC/C=C1/c2ccccc2Sc2c(O)cc(Cl)cc21 | n | n | u | u
O=C(NCC1(c2ccccc2)CCCC1)c1ccc(Br)cc1 | n | n | u | n
CCCn1c2ccccc2c2nc3ccccc3nc21 | n | n | u | n
CCC(C)C1OC2(C=CC1C)CC1CC(C/C=C(\C)C(OC3CC(OC)C(OC4CC(OC)C(NC(C)=O)C(C)O4)C(C)O3)C(C)/C=C/C=C3\COC4C(O)C(C)=CC(C(=O)O1)C34O)O2 (configuration not stated) (tested in a mixture with another compound) | x | n | x | x
COc1ccc(OC)c(C2NC(=O)NC(C)=C2C(=O)Nc2cc(C)cc(C)c2)c1 (configuration not stated) | n | n | n | x
COc1ccccc1NC(=O)N1CCC(CN2CCc3ccccc3C2)CC1 | n | x | u | x
SMILES | D3 ag | GLP1R ag | GLP-1R inv ag | D3 antag
O=C1CCN(Cc2ccccc2)CCN1[C@H](COc1ccccc1)c1ccccc1 | n | n | u | n
Oc1c(C(c2ccccn2)N2CCCCC2)cc(Cl)c2cccnc12 (configuration not stated) | n | n | u | -76
O=C(Nc1cccc(-c2ccc(N3CCCCC3)nn2)c1)C(F)(F)F | n | n | u | n
CN(CCOC(=O)c1ccc2c(c1)OCCO2)C(C)(C)C | n | n | n | n
O=C(CCCSc1nnnn1-c1cccc2ccccc12)c1ccc(F)cc1 | n | n | 10µM | n
O=C1c2ccccc2C(=O)N1CCc1csc(-c2ccccc2)n1 | n | n | n | n
CC1CCN(C(=O)c2ncn3c2c(=O)[nH]c2ccccc23)CC1 | n | n | n | n
O=[N+]([O-])c1ccc(S(=O)(=O)NN=C2CCCCC2)cc1 | n | n | n | -52
O=[N+]([O-])c1ccc(N2CCN(Cc3ccccc3)CC2)s1 | n | n | n | -66
Cc1ccc(NC(=S)NCCC(c2ccccc2)c2ccccc2)c(C)c1 | n | n | u | -67
Cc1cccc(N2CCN(CC(=O)Nc3ccc(S(=O)(=O)N4CCOCC4)cc3)CC2)c1C | n | n | 11µM | n
CC(C(=O)Nc1ccc(OC(F)(F)F)cc1)N1Cc2ccccc2C1=O (configuration not stated) | n | x | u | x
CC(C)(C)c1cc(NC(=O)c2ccc(OC3CCCC3)cc2)no1 | 35 | n | u | n
COc1cc(C=C2C(=O)C=CC2=O)ccc1O | n | n | u | -135.8
Cc1ccccc1NC(=O)c1ccc(-c2ccc(Cl)cc2Cl)o1 | n | n | u | n
O=C(CSc1nccn1-c1cccc(Cl)c1)Nc1ccc2c(c1)OCO2 | n | x | n | x
C#CCNC(=O)C[C@@H]1C[C@@]2(C(=O)OC)CC(C)(C)CC=C2N(Cc2ccco2)C1=O | n | x | n | n
O=C(NC1CCCCC1)N1CCN(CCc2ccccc2)CC1 | n | n | n | -61.4
Cc1ccc(NC(=O)CN2C(=O)C(c3ccc(C)cc3)=NC23CCCCCC3)cc1 | n | x | 10µM | x
Cc1onc(-c2ccccc2)c1C(=O)Nc1sc2c(c1C#N)CCC(C)C2 (configuration not stated) | 32 | n | u | n
O=C(CN1CCN(CC(=O)Nc2ccc3c(c2)OC2(CCCCC2)O3)CC1)Nc1cccc(F)c1 | n | n | 10µM | n
Oc1c(Cl)cc(CN2CCOCC2)c2cccnc12 | n | n | u | u
CCCCC(=O)OCc1cc(=O)n2nc(C3CCCCC3)sc2n1 | n | x | n | x
CC1CCCN(CC(O)COc2ccc(Cl)cc2)C1 (configuration not stated) | n | n | u | -58
COc1ccccc1N1CCN(Cc2ccc(Br)o2)CC1 | n | n | n | -81
SMILES | D3 ag | GLP1R ag | GLP-1R inv ag | D3 antag
Cc1cccc(C(=O)NCC(c2ccc3c(c2)OCO3)N2CCN(c3ccccc3F)CC2)c1 (configuration not stated) | n | x | u | x
O=C(CNC1CCCC1)Nc1ccc(S(=O)(=O)N2CCCCC2)cc1 | n | n | n | n
CC1CCCN(Cc2nc(Cc3ccccc3Cl)no2)C1 (configuration not stated) | n | n | 10µM | n
O=C(NCCc1ccccc1Cl)C1CCC(=O)N(C2CCCCCC2)C1 (configuration not stated) | n | n | u | n
O=C(NCc1ccc(Cl)cc1)c1cnc(N2CCCCC2)c2ccccc12 | n | x | u | x
Cc1ccccc1C(=O)Nc1ccnn1C1CCN(Cc2cccnc2)CC1 | n | n | n | n

Assay outcomes from PubChem.
